The text below walks through data of PubChem BioAssay (Tox21).

Values joined by “and” are separate entries in the source; they are usually repeats but may differ in a detail not shown here. Identical values can stand only once. Where a structure was tested more than once in an assay, its records may differ in their call. Active and inactive are the calls of the source. Where a call stands in place of a potency, no number is given. Calls come from the whole dose curve; as a rule, active = well fitted curve in the direction sought with a large enough effect in the signal ratio in the repeat runs (not every such curve was filed as active); inconclusive = weak or mixed curves, or effect the other way; inactive = no such curve, though single readings can be large or run the other way; the % refers to the signal ratio.
Potency is the fitted concentration of half-maximal effect.

Sequence of Estrogen receptor (Homo sapiens) (P03372 whole entry, looked up): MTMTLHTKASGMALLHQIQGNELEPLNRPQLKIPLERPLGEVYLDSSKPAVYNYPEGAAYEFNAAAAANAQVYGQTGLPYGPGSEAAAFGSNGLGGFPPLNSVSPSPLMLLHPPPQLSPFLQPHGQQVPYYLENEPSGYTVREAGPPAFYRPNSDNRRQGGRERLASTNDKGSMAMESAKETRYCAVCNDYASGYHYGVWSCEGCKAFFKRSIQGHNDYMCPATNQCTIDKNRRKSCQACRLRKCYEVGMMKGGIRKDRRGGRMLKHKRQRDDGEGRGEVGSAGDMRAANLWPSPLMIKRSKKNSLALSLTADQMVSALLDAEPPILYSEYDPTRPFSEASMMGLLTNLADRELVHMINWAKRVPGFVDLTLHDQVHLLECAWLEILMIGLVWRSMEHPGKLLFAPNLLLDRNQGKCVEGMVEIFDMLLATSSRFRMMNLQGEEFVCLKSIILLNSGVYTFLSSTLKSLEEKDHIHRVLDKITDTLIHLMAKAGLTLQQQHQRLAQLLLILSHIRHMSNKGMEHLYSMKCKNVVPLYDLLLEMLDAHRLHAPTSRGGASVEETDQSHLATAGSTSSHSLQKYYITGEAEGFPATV

The assay concerns the target Estrogen receptor (Homo sapiens) (UniProt P03372). Description: qHTS assay to identify small molecule antagonists of the estrogen receptor alpha (ER-alpha) signaling pathway (AID 743069). Particulars: HEK293 ER-alpha-UAS-bla, beta-lactamase ratio, antagonist mode; series mostly up to 69.4 µM. An excerpt:
National Center for Advancing Translational Sciences [NCATS]
NIH Chemical Genomics Center [NCGC]
U.S. Environmental Protection Agency [EPA]
National Institutes of Environmental Health Sciences [NIEHS]
National Toxicology Program [NTP]
U.S. Food and Drug Administration [FDA]
Estrogen receptor (ER), a nuclear hormone receptor, plays an important role in development, metabolic homeostasis and reproduction. Two subtypes of ER, ER-alpha and ER-beta have similar expression patterns with some uniqueness in both types. Endocrine disrupting chemicals (EDCs) and their interactions with steroid hormone receptors like ER causes disruption of normal endocrine function. To identify the compounds that inhibit ER signaling, an ER-alpha-UAS-bla GripTiteTM cell line (Invitrogen, Carlsbad, CA, USA) containing a beta-lactamase reporter gene under the control of an Upstream Activator Sequence (UAS) stably integrated into HEK293 cells was used to screen the Tox21 10K compound library.
Tox21 Assay Protocol Summary:
ER-alpha-bla cells were cultured in assay medium containing 2% charcoal stripped FBS overnight in the culture flasks before the assay was performed. The cells were dispensed at 5,000 cells/5 uL of assay medium per well into black wall/clear-bottom 1536-well plates using a Multidrop Combi (ThermoFisher Scientific, Waltham, MA) dispenser. After the assay plates were incubated at a 37C and 5% CO2 for 4 hr, 23 nL of compounds dissolved in DMSO, positive controls or DMSO only was transferred to the assay plate by a Pintool station (Kalypsys, San Diego, CA), followed by addition of 1 uL of 17beta-estradiol in assay medium using a Flying Reagent Dispenser (Aurora Discovery, San Diego, CA). The plates were incubated at 37C and 5% CO2 for 18 hr. Then 1 uL of LiveBLAzerTM B/G FRET substrate was added using a Flying Reagent Dispenser, the plates were incubated at room temperature for 2 hours, and fluorescence intensity was measured by an Envision plate reader (PerkinElmer, Shelton, CT).
(In general: In qHTS, concentration-response curves come from the screen itself.)
Regarding `CCC(C)(O)CCCC(C)C` (stereo not given), the Potency entry is “inactive”. For the compound `O=[N+]([O-])c1ccc2c(c1)Cc1ccccc1-2`, the Potency entry was “inactive”. The result for `COC(=O)C1=C(C)NC(C)=C(C(=O)OCCN(C)Cc2ccccc2)C1c1cccc([N+](=O)[O-])c1` (stereo not given) reads 23.9 µM [inconclusive] (active). The result for `Nc1ccc(Cl)cc1Cl` reads “inactive”; that for `CCCCNS(=O)(=O)c1ccccc1`, “inactive”.

As to `Cc1ccc(C)c(O)c1C`, the Potency result was “inactive”. `c1cc(-c2ccncc2)ccn1`: the Potency entry is “inactive”. In the case of `COc1cccc2c1C(=O)c1c(O)c3c(c(O)c1C2=O)C[C@@](O)(C(=O)CO)C[C@@H]3O[C@H]1C[C@H](N)[C@H](O)[C@H](C)O1`, the Potency result is “inactive and 6.01 µM [inconclusive] (active) and 3.46 µM [inconclusive] (active)”. The result for `O=C(Nc1ccc([N+](=O)[O-])cc1Cl)c1cc(Cl)ccc1O` reads “inactive”; that for `Cc1[nH]c(=O)c(C#N)cc1-c1ccncc1`, “inactive”; that for `CC1=CCC(C(C)(C)O)CC1` (stereo not given), “inactive”.

On to `CC(=O)Oc1ccccc1C(=O)Nc1ncc([N+](=O)[O-])s1`, for which the Potency result was “inactive”. As for `CN1C(C(=O)Nc2ccccn2)=C(O)c2ccccc2S1(=O)=O`, the Potency result is “inactive”. With `C=C(C)C1CC=C(C)CC1` (stereo not given) the entry was “inactive”; with `CC(C)=CCCC(C)CCO` (stereo not given), “inactive”; with `S=C(NC1CCCCC1)NC1CCCCC1`, “inactive”. The result for `COC(=O)CCC(=O)OC` reads “inactive”; that for `Cc1cccc(N(C)C(=S)Oc2ccc3ccccc3c2)c1`, “inactive”. For `COc1ccccc1/C=C/C=O`, the Potency result is “inactive”. The result for `O=C(COc1ccc(Cl)cc1)N1CCN(Cc2ccc3c(c2)OCO3)CC1` reads “inactive”. With `CCCCOCCOCCOCCO` the entry was “inactive”; with `C#C[C@]1(O)CC[C@H]2[C@@H]3CCC4=Cc5oncc5C[C@]4(C)[C@H]3CC[C@@]21C`, 49 µM [inconclusive] (active); with `CC(C)OB(OC(C)C)OC(C)C`, “inactive”. With `O=S(=O)(O)c1ccc(O)cc1` the entry was “inactive”; with `Cc1c(C(N)=O)cc([N+](=O)[O-])cc1[N+](=O)[O-]`, “inactive”. `Nc1ncnc2nc[nH]c12`: the Potency result is “inactive”. The result for `O=C(/C=C/C=C/c1ccc2c(c1)OCO2)N1CCCCC1` reads “inactive”; that for `OCCO`, “inactive”; that for `CC(=O)CC/C=C(\C)CCC=C(C)C`, “inactive”. The result for `CN(C)CCC=C1c2ccccc2CCc2ccccc21` reads 54.9 µM [inconclusive] (active). With `CCCCC(CC)COCC1CO1` (stereo not given) the entry was “inactive”; with `c1ccncc1`, “inactive”. With `OC(CCl)CCl`, the Potency entry was “inactive”. `c1ccc2c(c1)Oc1ccccc1S2`: the Potency result is “inactive”. `CC(C(=O)O)c1cccc(C(=O)c2ccccc2)c1` (stereo not given): the Potency result is “inactive”. With `CC(C)(C)NC(=O)[C@H]1CC[C@H]2[C@@H]3CC[C@H]4NC(=O)C=C[C@]4(C)[C@H]3CC[C@]12C` the entry was “inactive”; with `O=C(OCc1ccccc1)c1ccccc1O`, “inactive”; with `Cn1cnc([N+](=O)[O-])c1Sc1ncnc2nc[nH]c12`, “inactive”. `COC(C)COC(C)COC(C)CO` (stereo not given): the Potency entry was “inactive”.

As for `COc1ccc(OC)c(C(O)CNC(=O)CN)c1` (stereo not given), the Potency result was “inactive”.
